aDG glyco up = alpha-DG glycosylation activation. Pro5-aDG cells, alpha-DG glycosylation AlphaScreen (IIH6); 0% Pro5, 100% B10-LARGE cell signal. activation, % at 10 µM. 360,000 compounds, 0.22% hits;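 active = activation of at least 8% versus controls, or a plate z-score of at least 8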;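 also: Pro5 are CHO cells carrying HIG-tagged alpha-DG that lacks glycosylation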
FAS TE block = blocks the thioesterase domain of human fatty acid synthase. P49327. recombinant FAS-TE, OMFH fluorogenic substrate, fluorescence endpoint. inhibition, % at 15 µM. 360,000 compounds, 0.67% hits. AID 602261;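 active = compounds whose normalised, plate-corrected inhibition of enzyme fluorescence in the single-dose primary screen is 50% or more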
NPR2 activator = GC-B (human) receptor activation; P20594; HEK293-GC-B cells, CNP EC30, cGMP TR-FRET; 0% at EC30 CNP, 100% saturating CNP; activation, % at 10 µM; 370,000 compounds, 0.11% hits;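 active = activation at 10 µM reaching about 35% in either raw or pattern-adjusted values, limit read from the data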
NPR1 activator = GC-A (human) enzyme activation | P16066 | HEK293 GC-A cells, cGMP TR-FRET, EC30 ANP; 0% at EC30 ANP, 100% saturating ANP | activation, % at 10 µM | 370,000 compounds, 0.14% hits | AID 1671463; in the data active = activation above about 40%
Target sequence (P16066 whole entry, looked up): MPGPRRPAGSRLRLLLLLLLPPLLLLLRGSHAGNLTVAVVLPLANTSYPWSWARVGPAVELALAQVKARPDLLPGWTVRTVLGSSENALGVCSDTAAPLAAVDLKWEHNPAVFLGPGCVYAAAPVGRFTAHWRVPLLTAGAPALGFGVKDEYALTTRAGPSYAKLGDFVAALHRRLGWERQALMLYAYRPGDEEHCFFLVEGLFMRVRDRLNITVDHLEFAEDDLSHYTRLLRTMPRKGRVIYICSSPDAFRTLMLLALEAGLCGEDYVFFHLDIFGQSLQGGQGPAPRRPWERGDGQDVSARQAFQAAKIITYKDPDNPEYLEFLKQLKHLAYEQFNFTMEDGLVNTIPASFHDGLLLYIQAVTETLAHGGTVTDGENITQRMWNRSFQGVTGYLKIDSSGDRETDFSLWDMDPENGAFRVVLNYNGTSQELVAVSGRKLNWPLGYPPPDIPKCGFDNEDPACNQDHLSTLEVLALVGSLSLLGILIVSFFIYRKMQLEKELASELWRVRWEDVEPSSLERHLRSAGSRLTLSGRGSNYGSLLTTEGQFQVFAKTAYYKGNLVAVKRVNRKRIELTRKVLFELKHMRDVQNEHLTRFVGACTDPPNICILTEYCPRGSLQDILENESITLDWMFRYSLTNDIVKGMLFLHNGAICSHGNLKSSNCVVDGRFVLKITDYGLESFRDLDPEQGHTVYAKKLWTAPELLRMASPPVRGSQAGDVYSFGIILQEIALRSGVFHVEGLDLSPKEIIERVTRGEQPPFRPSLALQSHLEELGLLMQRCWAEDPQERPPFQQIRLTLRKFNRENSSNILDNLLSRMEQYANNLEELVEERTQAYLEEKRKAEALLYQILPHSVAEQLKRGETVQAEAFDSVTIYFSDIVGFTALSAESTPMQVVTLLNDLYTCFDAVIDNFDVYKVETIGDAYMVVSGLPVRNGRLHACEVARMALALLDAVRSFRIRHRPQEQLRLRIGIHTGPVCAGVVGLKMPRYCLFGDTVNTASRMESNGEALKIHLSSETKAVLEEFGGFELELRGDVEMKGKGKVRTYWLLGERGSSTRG
Numbers stand for hits; 0 = inactive; - = no result shown. A selection: hits, their analogues and other compounds. The true share with any hit is near 1.1%.

SMILES | aDG glyco up | FAS TE block | NPR2 activator | NPR1 activator
COc1ccc(-c2[nH]ncc2N=Nc2cc(C)cc(C)c2)cc1 | 0 | 0 | 55 | 0
Cc1cc(NS(=O)(=O)c2ccc(NC(=O)CSc3nnc(SCc4ccc(Cl)cc4)s3)cc2)nc(C)n1 | - | - | 0 | 0
CCCc1nn(C)c2c(=O)[nH]c(-c3cc(S(=O)(=O)N(CCO)CCO)ccc3OCC)nc12 | 0 | 0 | 56 | 50
O=C(Cn1ncc2c3ccccc3n(Cc3ccccc3F)c2c1=O)NCC1CCCO1 (stereo not drawn) | 0 | 0 | 36 | 0
O=C1c2ccc3c4c(ccc(c24)C(=O)N1c1cccc(O)c1)C(=O)N(c1cccc(O)c1)C3=O | 4.0 | 0 | 0 | 0
NC(=O)c1cccc(-c2coc3c(C(=O)NCc4ccccc4)cccc23)c1 | 0 | 0 | 37 | 0
CCC[n+]1c(C)sc2c3c(ccc21)CCCC3 | 6.9 | 0 | - | -
Nc1ncc(-c2ccccc2)c(-c2ccc(O)cc2O)n1 | 0 | 0 | 0 | 46
COc1cccc(CNC(=O)[C@H]2CCCN2C(=O)[C@H]2CCCN2C(=O)c2ccc(F)cc2F)c1 | - | - | 0 | 0
CC(C)NC(=O)CCn1nnc(-c2cccs2)n1 | - | - | 0 | 0
Cc1ccc(-n2c(SCC(=O)Nc3cc(C)on3)nc3c([nH]c4ccccc43)c2=O)cc1 | 0 | 0 | 0 | 79
CC(=O)N1CCN(c2ccc(N3CCN(Cc4ccccc4)[C@@H](C)C3)c(C)c2)[C@H](C)C1 | - | - | 0 | 0
CC1CCCN(CCC(=O)c2ccccc2)C1 (stereo not drawn) | 0 | 0 | 0 | 67
O=C1OCCC1Sc1nnc(-c2ccco2)o1 (stereo not drawn) | 0 | 0 | 0 | 0
CCCCNc1c(-c2ccc(SC(C)CC)cc2)nc2cnccn12 (stereo not drawn) | 0 | 55 | - | -
Cc1c(Cl)ccc2sc(NC(=O)C3CC3)nc12 | 0 | 0 | 0 | 55
Cc1ccc(CNc2nc(-c3cccs3)nc3ccccc23)cc1 | 0 | 0 | 39 | 0
C=C1C(=O)[C@]23C[C@H]1CC[C@H]2[C@]1(C)CCC[C@@](C)(C(=O)OC)[C@H]1C[C@@H]3O | - | - | 38 | 0
O=C(O)CSc1cc(NS(=O)(=O)c2ccc(Cl)cc2)c2ccccc2c1O | 3.8 | 0 | 0 | 0
Cc1ccc2c(c1)N(CCCC(=O)NCc1ccc(F)cc1)C(=O)CO2 | - | - | 0 | 0
CC(C)(C)OC(=O)NCCCCCNC(=O)c1[nH]cnc1C(=O)N[C@@H](CCCCNC(=O)OC(C)(C)C)C(=O)OC(C)(C)C | 0 | 68 | - | -
O=C(N/N=C/c1ccc([N+](=O)[O-])s1)c1cccc(Br)c1 | 8.9 | 0 | 0 | 0
CC(=O)N(c1ccccc1)c1nc(/C=C/C(=O)Nc2c(C)cc(C)cc2C)cs1 | 0 | 0 | 43 | 40
CCOc1ccc(-n2c(SCC(N)=O)nc3c([nH]c4ccccc43)c2=O)cc1 | 0 | 0 | 0 | 0
O=C(Nc1ccc(S(=O)(=O)NC2=NCCCCC2)cc1)c1ccc([N+](=O)[O-])s1 | 8.4 | 0 | 0 | 0
SMILES | aDG glyco up | FAS TE block | NPR2 activator | NPR1 activator
O=C(Nc1ccc(Cl)c(Cl)c1)C1CCN(c2ncccn2)CC1 | - | - | 0 | 0
COc1ccc(-c2noc(CCC(=O)NCCCN3CCN(c4ccc(F)cc4)CC3)n2)cc1 | 0 | 0 | 0 | 0
Cc1c(Cl)ccc2sc(NC(=O)CN3C(=O)c4ccccc4C3=O)nc12 | 0 | 0 | 0 | 0
CCOC(=O)[C@H]1[C@H]2COc3ccc(Br)cc3[C@@H]2N2C(=O)c3ccc(F)cc3NC(=O)[C@@]12C | 0 | 0 | 0 | 0
CC(=O)C(Cl)C(=O)Nc1ccccc1 (stereo not drawn) | 0 | 0 | 0 | 0
CCCCC[n+]1ccn(C2=C([O-])c3ccccc3C(=O)/C2=N\S(=O)(=O)c2ccc(Cl)cc2)c1 | 4.9 | 0 | 0 | 0
COC(=O)C1=C(C)N(C)C(=NCc2ccc(C(F)(F)F)cc2)NC1c1ccc(Cl)cc1 (stereo not drawn) | - | - | 0 | 0
COc1ccc(-c2cc(C(=O)N/N=C/c3ccc4c(c3)OCO4)c3ccccc3n2)c(OC)c1 | 0 | 51 | 0 | 0
CCCCCCCCn1cnc2c(N)c(C)c(C)cc21 | 0 | 0 | 0 | 0
COc1ccc(/C=N/NC(=S)Nc2cc(S(=O)(=O)N3CCOCC3)ccc2N2CCOCC2)cc1O | 0 | 0 | 0 | 0
O=C(COc1ccc(Cl)cc1)Nc1nc(-c2ccc(S(=O)(=O)N3CCOCC3)cc2)cs1 | 0 | 63 | 0 | 0
COc1cccc(NC(=O)N2CC[C@@H]3[C@H]2c2cc(-c4cccc(C#N)c4)ccc2N(C)[C@@H]3CO)c1 | - | - | 0 | 0
CC(C)C[C@@H]1COc2cc(Br)ccc2S(=O)(=O)N1Cc1cn(Cc2ccc(C(F)(F)F)cc2)nn1 | - | - | 0 | 0
COc1cc([N+](=O)[O-])cc2sc(NC(=O)C(C)(C)C)nc12 | 0 | 0 | 0 | 0
CCc1c(-c2ccccc2F)ncn1CCc1ccccc1OC | - | - | 0 | 0

Compound activity as filed in PubChem BioAssay.
